Publication PMC4336329 (PLoS ONE, 2015)
The whole screen tested about 310,000 compounds, of which about 14,000 (4.5%) showed an effect of 50% or more. Effects have a minus sign here. What follows is part of a selection rich in strong results, with near analogues and random picks from the rest.

Target: human ether-à-go-go-related gene (hERG) potassium channel (human, UniProt Q12809)
Assay: primary screen, population patch clamp on CHO cells stably expressing hERG; higher = less effect of the substance
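Also: peak tail current of the secondary pulse compared with the same well before compound.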

Sequence of human ether-à-go-go-related gene (hERG) potassium channel (Q12809 whole entry, looked up): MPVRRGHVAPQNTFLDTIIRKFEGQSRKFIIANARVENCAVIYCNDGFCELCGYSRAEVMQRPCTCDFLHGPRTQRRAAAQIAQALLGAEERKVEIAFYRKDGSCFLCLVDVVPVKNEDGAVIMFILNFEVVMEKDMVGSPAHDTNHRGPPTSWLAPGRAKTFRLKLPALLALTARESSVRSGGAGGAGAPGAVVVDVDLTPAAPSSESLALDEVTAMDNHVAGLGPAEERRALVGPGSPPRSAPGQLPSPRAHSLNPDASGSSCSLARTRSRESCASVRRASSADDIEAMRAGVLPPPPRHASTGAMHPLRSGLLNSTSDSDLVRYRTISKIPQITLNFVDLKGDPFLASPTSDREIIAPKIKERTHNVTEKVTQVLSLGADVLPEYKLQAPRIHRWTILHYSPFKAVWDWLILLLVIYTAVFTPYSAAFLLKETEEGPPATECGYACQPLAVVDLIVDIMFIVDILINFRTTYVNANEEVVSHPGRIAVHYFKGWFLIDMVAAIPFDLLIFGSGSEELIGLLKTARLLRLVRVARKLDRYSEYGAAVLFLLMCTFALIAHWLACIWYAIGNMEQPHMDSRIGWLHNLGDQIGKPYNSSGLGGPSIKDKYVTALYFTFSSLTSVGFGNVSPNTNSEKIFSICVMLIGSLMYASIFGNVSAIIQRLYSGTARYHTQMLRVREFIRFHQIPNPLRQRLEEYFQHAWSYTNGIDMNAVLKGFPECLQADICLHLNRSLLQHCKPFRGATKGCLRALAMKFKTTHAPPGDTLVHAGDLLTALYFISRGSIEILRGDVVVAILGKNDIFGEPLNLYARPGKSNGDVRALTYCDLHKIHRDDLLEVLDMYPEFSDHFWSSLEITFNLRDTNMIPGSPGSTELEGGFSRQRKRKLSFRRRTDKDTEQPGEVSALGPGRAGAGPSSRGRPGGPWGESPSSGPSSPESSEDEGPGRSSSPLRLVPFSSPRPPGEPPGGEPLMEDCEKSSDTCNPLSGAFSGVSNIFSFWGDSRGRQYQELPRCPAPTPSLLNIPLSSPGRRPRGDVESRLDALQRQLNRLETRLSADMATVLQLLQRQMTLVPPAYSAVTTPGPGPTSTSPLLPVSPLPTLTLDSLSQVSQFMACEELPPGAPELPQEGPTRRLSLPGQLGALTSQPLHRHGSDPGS

| Compound | hERG current change (%, negative = inhibition) at 10uM |
| --- | --- |
| CCOc1ccc(N(CC(=O)Nc2nccs2)S(=O)(=O)c2c(C)noc2C)cc1 | -5.98% |
| CCCN1C2CCCC1CC(NC(=O)c1ccc(OC)cc1)C2 (stereo not shown) | -30.1% |
| O=C1c2ccccc2C(=O)N1CCN1CCCCC1 | -6.2% |
| Cc1ccc(NC(=O)Cc2n[nH]c(=O)c3ccccc23)cc1S(=O)(=O)N1CCCCCC1 | -51.5% |
| CCCCN(C)C(=O)c1nc2ccccn2c1CN1CCC[C@H]1CO | 3.21% |
| COc1ccc(OC)c(-n2nnnc2SCC(=O)Nc2nc(C)c(C)s2)c1 | -1.73% |
| CCCNc1ccc(C(=O)OCC)cc1[N+](=O)[O-] | -6.67% |
| CCN(CC)S(=O)(=O)c1cccc(NC(=O)CNc2cccc(S(=O)(=O)N3CCCC3)c2)c1 | 5.46% |
| CC1CCc2nn(CC(=O)NCCCN3CCCC3=O)cc2C1 (stereo not shown) | 10.2% |
| C/C(=N\NC(=O)Cc1ccccc1)c1cccnc1 | 15.3% |
| O=C(Nc1ccc2c(c1)OCO2)N1CCCc2ccccc21 | 11.7% |
| CCN1C(=O)c2cccc3c(S(=O)(=O)N(C(=O)c4ccncc4)c4ccc(OC)cc4)ccc1c23 | -7.51% |
| Cc1ccc(C(=O)N2CCC(C)CC2)cc1S(=O)(=O)N1CCCCC1 | -10.2% |
| C=CCOc1ccccc1CN1CCCCCC1 | -18.9% |
| Cc1cccc(Nc2nc(N)nc(CN3CCN(C)CC3)n2)c1 | -39.2% |
| CN(Cc1ccccc1O)CC1CCCN(CCc2ccc(Cl)cc2)C1 (stereo not shown) | -76.1% |
| CCCCc1noc2c1/C(=N\O)CC(c1ccccc1)C2 (stereo not shown) | 7.26% |
| O=C(CSc1nnc(C2CC2)n1CC1CCCO1)Nc1ccc(Cl)cc1 (stereo not shown) | -56.8% |
| Cc1ccc(C(=O)O/N=C/c2c(Cl)n(C)c3ccccc23)cc1 | 16.2% |
| O=C(Nc1ccccc1N1CCCC1)c1ccc(Br)o1 | -22.4% |
| Cn1c(Sc2ccc(C(=O)O)cc2[N+](=O)[O-])nnc1-c1ccccc1 | -6.68% |
| Cc1ccc(S(=O)(=O)N2CCCCC2)cc1C(=O)NCCCN1CCOCC1 | 16.7% |

| Compound | hERG current change (%, negative = inhibition) at 10uM |
| --- | --- |
| O=C(Nc1ccccc1N1CCCC1)c1ccccc1F | -3.26% |
| CCC(=O)c1cc(F)ccc1OCC(=O)N1CCN(c2ccc(F)cc2)CC1 | -72.1% |
| CC1CCN(C(=O)C2CCN(CC(C)c3ccccc3)CC2)CC1.O=C(O)C(=O)O (stereo not shown) | -13.5% |
| O=C(Nc1cnn(Cc2ccc(F)cc2)c1)C(c1ccccc1)c1ccccc1 | -30.1% |
| CCN(Cc1ccccc1)C(=O)CCS(=O)(=O)c1cc2c(cc1Cl)NC(=O)CO2 | -50.7% |
| COc1ccc([C@@H]2CC(=O)c3c(O)cc(O)cc3O2)cc1O | 5.19% |
| COC(=O)c1sc(N)c(C(=O)OC)c1CSc1nnc(-c2ccccc2Cl)n1C | -24.5% |
| Cc1cccc(C2C3=C(CCCC3=O)N=C3c4ccccc4C(=O)C32)c1 (stereo not shown) | -0.327% |
| COc1ccccc1-c1ccc(=O)n(CC(=O)NC(C)(C)C)n1 | 14% |
| OC1CCCN(c2ncnc3c2nnn3Cc2c(F)cccc2Cl)C1 (stereo not shown) | 0.989% |
| Cc1ccc2cc3cc(C(=O)NCCN4CCOCC4)oc3nc2c1 | -14.5% |
| CCOc1ccc2oc(C(=O)NCC(C)(C)CN(C)C)c(C)c2c1.Cl | -54.5% |
| O=C(CSc1ccc(-c2ccc(F)cc2)nn1)N1CCOCC1 | -17.4% |
| O=C(CNCC1(N2CCOCC2)CCCCC1)Nc1ccc(Cl)cc1 | -78.8% |
| COc1cc2c(cc1OC)C(C)NCC2.Cl (stereo not shown) | 14.1% |
| CN(C(=O)c1ccc(S(=O)(=O)N2CCCC2)cc1)C1CCS(=O)(=O)C1 (stereo not shown) | 4.75% |
| O=[N+]([O-])c1ccc2sc(SCc3nc4ccccn4c3Br)nc2c1 | 20.2% |
| CCOC(=O)c1cnc(-n2nc(C)cc2C)nc1NC1CCCC1 | -26.2% |
| Cc1ccc(C(=O)N/N=C\c2ccc(-c3ccc(Cl)c(Cl)c3)o2)cn1 | -44.9% |
| OC(CN1CCCCC1)Cn1c2ccc(Cl)cc2c2cc(Cl)ccc21 (stereo not shown) | -29.6% |
| Cc1c(Cl)c([N+](=O)[O-])nn1CC(=O)NC(C)C1CC2CCC1C2 (stereo not shown) | -12.9% |
| N#Cc1c(C(F)(F)F)cc(-c2ccccc2)n(N)c1=O | 13.9% |

| Compound | hERG current change (%, negative = inhibition) at 10uM |
| --- | --- |
| CCn1c(SCC(=O)N2CCc3ccccc32)nnc1-c1c[nH]c2ccccc12 | 11.8% |
| CC12CCC(C(=O)NC3CCCCC3)([C@H](Br)C1=O)C2(C)C (stereo partly shown) | 10.6% |
| c1ccc2c(NC3CCCC3)nnc(NC3CCCC3)c2c1 | -74.9% |
| COc1ccccc1N1CCN(CC(O)COc2ccc(C)c(C)c2)CC1.Cl (stereo not shown) | -55.9% |
| Cn1c(=O)c2c(nc(Sc3ncccn3)n2Cc2ccccc2Cl)n(C)c1=O | -8.1% |
| COc1ccc(CNC(=O)c2nn(C)c3c2CS(=O)(=O)c2ccccc2-3)cc1 | -24.5% |
| CCOCCCNC(=S)N1C2CCC1CC(NC(=O)NC13CC4CC(CC(C4)C1)C3)C2 (stereo not shown) | -8.16% |
| CCOc1cc(CNC2CCCC2)ccc1OCc1ccccc1Cl.Cl | -50.6% |
| CNC(=O)N(O)C1N(/N=C/c2c(F)cccc2Cl)C(=S)SC1(C)C (stereo not shown) | 18% |
| CCC(=O)Nc1cc2nn(-c3ccc(OC)cc3)nc2cc1C | 0.0727% |
| CC[n+]1c(/C=C/Nc2ccccc2)oc2ccccc21.[I-] | -70.4% |
| CC(=O)c1cccc(NC(=O)N2CCCC2C(=O)NCc2ccccc2)c1 (stereo not shown) | 15% |
| CNP(=O)(Oc1ccccc1)OC12CC3CC(CC(C3)C1)C2 (stereo not shown) | -2.75% |
| Cc1cc(N2CCCC2)nc(-c2ccccc2O)n1 | -1.15% |
| COc1ccc(C(=O)N2CCN(C3CCCCC3)CC2)c(OC)c1 | -73.6% |
| C=CCn1c(CCNC(=O)c2cccs2)nnc1SCC(=O)Nc1cccc(Cl)c1C | -57.6% |
| CN(CC(=O)Nc1ccccc1C(F)(F)F)C(=O)COc1ncnc2ccccc12 | 1.42% |
| CN1CCN(C(=O)C23CCC(C)(C(=O)C2Br)C3(C)C)CC1 (stereo not shown) | 1.95% |
| COC(=O)c1sccc1N/N=C/c1cccc(Oc2ccccc2)c1 | -7.09% |
| CC1(C)CC2CC(C)(CN2CC(O)c2ccccc2)C1.O=C(O)C(=O)O (stereo not shown) | -42.5% |
| CCOc1ccc2nc(NC(=O)CSc3nnc(-c4ccncc4)n3CC3CCCO3)sc2c1 (stereo not shown) | 3.71% |
| O=C(NCc1ccco1)/C(=C\c1ccco1)NC(=O)c1cccs1 | -14.8% |

| Compound | hERG current change (%, negative = inhibition) at 10uM |
| --- | --- |
| Cc1ccc(OCC(O)Cn2c(=N)n(Cc3ccccc3)c3ccccc32)cc1.Cl (stereo not shown) | -81.6% |
| C/C(=N\NC(=O)c1c(Br)c(C)nn1C)c1cccc(NC(=O)c2ccccc2C)c1 | -4.71% |
| O=C(CSc1nn(-c2ccc(Cl)cc2)c(=S)s1)N1CCN(C(=O)c2ccco2)CC1 | -70.5% |
| COc1ccc(N(CC(O)CN2CCOCC2)S(=O)(=O)c2ccc(C)cc2)cc1 (stereo not shown) | -45.2% |
| CCOc1ccc(NC(c2ccccn2)c2oc(CO)cc(=O)c2O)cc1 (stereo not shown) | 5.43% |
| O=C(c1ccc(Cl)c(S(=O)(=O)N2CCOCC2)c1)N(Cc1nnc(-c2ccccc2Cl)o1)C1CC1 | -58.9% |
| CCOc1cccc(-c2nn3c(-c4ccco4)nnc3s2)c1 | -49.4% |
| CC(C)c1nc(=S)n(-c2ccccc2)[nH]1 | 17.5% |
| O=C(O)CSc1c2c(nc3cc(C(=O)NCCN4CCOCC4)ccc13)CCC2 | -6.18% |
| COc1ccc(/C=N/n2cnc3c([nH]c4ccc(F)cc43)c2=O)cc1CSc1ccccn1 | 20.6% |
| O=C(Cn1cnc2cc([N+](=O)[O-])ccc2c1=O)Nc1cccc2ccccc12 | -5.73% |
| COc1ccc(OC)c(S(=O)(=O)N2CCC(C(=O)N3CCCC3)CC2)c1 | 7.71% |
| CN1CCN(C(=O)/C(=C/c2ccco2)NC(=O)c2ccccc2)CC1 | -67.6% |
| O=C(c1cc(COc2c(F)cccc2F)on1)N1CCC(c2ccccc2F)C1 (stereo not shown) | 20.4% |
| CCn1c(NCc2ccco2)nc2c1c(=O)n(C)c(=O)n2C | -10.7% |
| Cl.Clc1ccccc1C(c1nnnn1Cc1ccco1)N1CCN(Cc2ccco2)CC1 (stereo not shown) | -27.6% |
| CS(=O)(=O)c1nc(S(=O)(=O)c2ccc(Cl)cc2)c(N2CCC3(CC2)OCCO3)s1 | -59.3% |
| O=C(NCc1ccc2c(c1)OCO2)c1cc(-c2ccncc2)nc2ccccc12 | -67% |
| COc1cc(COCC(O)CN2CCc3ccccc3C2)cc(OC)c1OC.Cl (stereo not shown) | -21.7% |
| Cc1cc(C)c(S(=O)(=O)N2CCN(c3ccc([N+](=O)[O-])c(-n4nc(C)cc4C)c3)CC2)c(C)c1 | -7.91% |
| COc1cc2c(cc1OC)CN(c1ccc([N+](=O)[O-])cc1C#N)CC2 | -50% |
| CN(C)CCNC(=O)c1cc(Sc2ccc(F)cc2)nc2ccccc12 | -72.5% |
